# Assay results published in PubChem BioAssay (NCI).
# Where “and” joins values, the source holds several entries; their conditions need not be identical. Equal values may be shown once. About 83,000 compounds went through this panel and 20% of them were active in at least one assay; those are over-represented in the sample as a whole.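 Results are percent growth after 48 hours of single-concentration exposure. 100 means growth as in untreated cells, lower positive values show inhibition; negative values down to -100 show cell death.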 Calls of active or inactive are those of the source. The calls were made as follows: active = growth percent below 10; inactive = the rest.
# System: MDA-MB-468 breast
# Assay: NCI-60 one-dose screen, 48 h (100 = growth as untreated, 0 = no growth, -100 = all killed)
# Settings: 10 µM unless noted
row,SMILES,growth
1,C/C(=N\NC(=O)Cn1c(-c2ccc(S(C)(=O)=O)cc2)nc2ccccc21)c1ccc(Cl)cc1,98.3% (inactive)
2,O=S(=O)(Cc1ccc(Cl)cc1Cl)c1ccc(Cl)cc1,-29.8% (active)
3,COc1cc(-c2nc(SCC(C)C)nc(Nc3cccc4ccccc34)c2C#N)cc(OC)c1OC,116% (inactive)
4,CN1C(=O)C(N=Nc2ccc([N+](=O)[O-])cc2)SC1=S (centres undefined),84.6% (inactive) and 85.1% (inactive)
